# From ChEMBL document CHEMBL5606460, “ASAP - DENV-2 NS2B-NS3 protease fluorescence single point” (2024)
# Hit rate of the full screen: of about 2,000 compounds, about 110 (5.5%) showed an effect of 50% or more. The full list was thinned out, with strong results kept by preference.
# Target: Genome polyprotein (dengue virus type 2) (UniProt P29990)
# [1] = Thailand/16681/1984, Concentration 25.0 uM, Number of replicates 1.0
structure (smiles),measurement,setting,value
O=C(c1ccc2c(c1)B(O)OC2)N1CCN[C@H](c2ccc(Cl)cc2)C1,inhibition,"Thailand/16681/1984, Concentration 49.5 uM, Number of replicates 2.0, Standard deviation 1.1051975895382533 %",-1.33%
same,inhibition,"Thailand/16681/1984, Concentration 99.01 uM, Number of replicates 2.0, Standard deviation 0.5109273627094355 %",-1.22%
same,inhibition,"Thailand/16681/1984, Concentration 198.0 uM, Number of replicates 2.0, Standard deviation 0.04393612974415127 %",-0.309%
Cc1n[nH]cc1-c1ccccc1C(=O)Nc1cnn(C)c1,inhibition,"Thailand/16681/1984, Concentration 49.5 uM, Number of replicates 2.0, Standard deviation 1.4825862030761958 %",-4.22%
same,inhibition,"Thailand/16681/1984, Concentration 99.01 uM, Number of replicates 2.0, Standard deviation 3.6856999240165664 %",-5.61%
same,inhibition,"Thailand/16681/1984, Concentration 198.0 uM, Number of replicates 2.0, Standard deviation 2.662860479629087 %",-5.61%
Cc1ccc(NC(=O)C2CCN(c3ccc(C=O)cc3)CC2)cc1Br,inhibition,[1],8.71%
CC(C)Cn1cccc(C(=O)Nc2ccncc2C(F)(F)F)c1=O,inhibition,"Thailand/16681/1984, Concentration 49.5 uM, Number of replicates 2.0, Standard deviation 5.23322293563183 %",-3.89%
same,inhibition,"Thailand/16681/1984, Concentration 99.01 uM, Number of replicates 2.0, Standard deviation 0.16283923825626637 %",-4.73%
same,inhibition,"Thailand/16681/1984, Concentration 198.0 uM, Number of replicates 2.0, Standard deviation 1.971758036933884 %",-6.94%
O=Cc1ccc(N2CCC(C(=O)N3CCN(C(=O)[C@H]4COc5ccccc5O4)CC3)CC2)cc1,inhibition,[1],13%
NCc1cccc(NC(=O)[C@H]2CC(F)(F)CN2C(=O)OCc2ccccc2)c1,inhibition,"Thailand/16681/1984, Concentration 49.5 uM, Number of replicates 2.0, Standard deviation 3.8817212285914895 %",-3.13%
same,inhibition,"Thailand/16681/1984, Concentration 99.01 uM, Number of replicates 2.0, Standard deviation 4.048573795130085 %",-2.21%
same,inhibition,"Thailand/16681/1984, Concentration 198.0 uM, Number of replicates 2.0, Standard deviation 4.090127173867097 %",-1.49%
O=Cc1ccc(N2CCC(C(=O)N(Cc3ccco3)Cc3cccs3)CC2)cc1,inhibition,[1],11%
Cc1cc(CO)c2cccc(NC(=O)c3ccc(N)nn3)c2n1,inhibition,"Thailand/16681/1984, Concentration 49.95 uM, Number of replicates 2.0, Standard deviation 1.176901179972867 %",11%
same,inhibition,"Thailand/16681/1984, Concentration 99.9 uM, Number of replicates 2.0, Standard deviation 1.886285239678155 %",19.5%
C[C@@H](Cc1ccc(C(F)(F)F)cc1)NC(=O)C1CCN(c2ccc(C=O)cc2)CC1,inhibition,[1],8.27%
O=Cc1ccc(N2CCC(C(=O)NCC34CC5CC(CC(C5)C3)C4)CC2)cc1,inhibition,[1],11.8%
c1ccc2[nH]c(CN3CC[C@H](c4c[nH]c5ccccc45)C3)cc2c1,inhibition,"Thailand/16681/1984, Concentration 49.5 uM, Number of replicates 2.0, Standard deviation 0.7608740215940771 %",4.51%
same,inhibition,"Thailand/16681/1984, Concentration 99.01 uM, Number of replicates 2.0, Standard deviation 0.30587350380986955 %",4.39%
same,inhibition,"Thailand/16681/1984, Concentration 198.0 uM, Number of replicates 2.0, Standard deviation 0.6449469231287406 %",3.06%
Cc1c(Br)cnc(NC(=O)C2CCN(c3ccc(C=O)cc3)CC2)c1[N+](=O)[O-],inhibition,[1],13.3%
Cc1nn(Cc2nnc(C(C)C)o2)cc1C1CCNCC1,inhibition,"Thailand/16681/1984, Concentration 49.5 uM, Number of replicates 2.0, Standard deviation 1.2271984598057826 %",-1.09%
same,inhibition,"Thailand/16681/1984, Concentration 99.01 uM, Number of replicates 2.0, Standard deviation 0.3137269789739955 %",-1.28%
same,inhibition,"Thailand/16681/1984, Concentration 198.0 uM, Number of replicates 2.0, Standard deviation 0.585185347191749 %",-1.14%
O=Cc1ccc(N2CCC(C(=O)N3CCN(c4ncccn4)CC3)CC2)cc1,inhibition,[1],13.4%
O=C(N[C@H]1CCOC1)c1cc(Cl)ccc1NS(=O)(=O)c1ccc(Oc2ccccc2Cl)cc1,inhibition,"Thailand/16681/1984, Concentration 49.5 uM, Number of replicates 2.0, Standard deviation 0.8156312071794307 %",64.1%
same,inhibition,"Thailand/16681/1984, Concentration 99.01 uM, Number of replicates 2.0, Standard deviation 0.42939613872644544 %",63.6%
same,inhibition,"Thailand/16681/1984, Concentration 198.0 uM, Number of replicates 2.0, Standard deviation 0.707503298737338 %",53%
O=S(=O)(NC1CCCCC1)c1ccc(Oc2ccccc2Cl)cc1,inhibition,"Thailand/16681/1984, Concentration 49.5 uM, Number of replicates 2.0, Standard deviation 1.7919780415060578 %",0.164%
same,inhibition,"Thailand/16681/1984, Concentration 99.01 uM, Number of replicates 2.0, Standard deviation 2.26588512977007 %",2.51%
same,inhibition,"Thailand/16681/1984, Concentration 198.0 uM, Number of replicates 2.0, Standard deviation 2.2194744531827233 %",5.38%
O=C(NC[C@H]1CCOC1)c1cc(Cl)ccc1NS(=O)(=O)c1ccc(Oc2ccccc2Cl)cc1,inhibition,"Thailand/16681/1984, Concentration 49.5 uM, Number of replicates 2.0, Standard deviation 2.9570930238802475 %",78.1%
same,inhibition,"Thailand/16681/1984, Concentration 99.01 uM, Number of replicates 2.0, Standard deviation 0.09728436725720986 %",83.4%
same,inhibition,"Thailand/16681/1984, Concentration 198.0 uM, Number of replicates 2.0, Standard deviation 0.16101849440059574 %",79%
Cc1cc(CN)c2cccc(Cl)c2n1,inhibition,"Thailand/16681/1984, Concentration 49.95 uM, Number of replicates 2.0, Standard deviation 5.413623438036859 %",-7.74%
same,inhibition,"Thailand/16681/1984, Concentration 99.9 uM, Number of replicates 2.0, Standard deviation 5.696602605148216 %",-7.99%
CN(CCO[Si](C)(C)C(C)(C)C)C(=O)C1CCN(c2ccc(C=O)cc2)CC1,inhibition,[1],11.8%
Cc1cc(CO)c2cccc(Cc3cccc(NC(=O)C(=O)c4ccco4)c3)c2n1,inhibition,"Thailand/16681/1984, Concentration 49.95 uM, Number of replicates 2.0, Standard deviation 2.5499602835301056 %",-0.234%
same,inhibition,"Thailand/16681/1984, Concentration 99.9 uM, Number of replicates 2.0, Standard deviation 0.7837509937910023 %",-0.946%
Cc1cc(C(=O)N2CCN(C(=O)c3cc(C(C)(F)F)n[nH]3)CC2)cc2nn[nH]c12,inhibition,"Thailand/16681/1984, Concentration 49.5 uM, Number of replicates 2.0, Standard deviation 0.5040908488530289 %",1.22%
same,inhibition,"Thailand/16681/1984, Concentration 99.01 uM, Number of replicates 2.0, Standard deviation 0.07028947937337628 %",1.9%
same,inhibition,"Thailand/16681/1984, Concentration 198.0 uM, Number of replicates 2.0, Standard deviation 0.7181064342983147 %",2.65%
O=Cc1ccc(N2CCC(C(=O)N[C@@H](CCO)c3ccccc3F)CC2)cc1,inhibition,[1],11.4%
CNC(=O)[C@H]1CN(S(=O)(=O)c2ccc(Oc3ccccc3Cl)cc2)CCO1,inhibition,"Thailand/16681/1984, Concentration 49.5 uM, Number of replicates 2.0, Standard deviation 0.2669928674711758 %",-4.8%
same,inhibition,"Thailand/16681/1984, Concentration 99.01 uM, Number of replicates 2.0, Standard deviation 0.624095865646037 %",-4.22%
same,inhibition,"Thailand/16681/1984, Concentration 198.0 uM, Number of replicates 2.0, Standard deviation 0.6183745152543801 %",-5.47%
Nc1ccc(Cl)c2cccnc12,inhibition,"Thailand/16681/1984, Concentration 49.95 uM, Number of replicates 2.0, Standard deviation 3.8383177085719704 %",-6.59%
same,inhibition,"Thailand/16681/1984, Concentration 99.9 uM, Number of replicates 2.0, Standard deviation 5.003138959022175 %",-3.71%
